# Experimental data reported in PMC5540273 (PLoS ONE, 2017).
# Read-outs that look alike come from different tables or passages of the source.
# Key:
# CSNK1A1L = settings: concentration: 1 μM, replicates: in singlicate; n = 1
# CSNK1A1 = settings: concentration: 1 μM, replicates: in singlicate; n = 1
# CSNK1D = settings: concentration: 1 μM, replicates: in singlicate; n = 1
# CSNK1E = settings: concentration: 1 μM, replicates: in singlicate; n = 1
# CSNK1G1 = settings: concentration: 1 μM, replicates: in singlicate; n = 1
# CSNK1G2 = settings: concentration: 1 μM, replicates: in singlicate; n = 1
# CSNK1G3 = settings: concentration: 1 μM, replicates: in singlicate; n = 1
# CSNK2A1 = settings: n = 1
# CSNK2A2 = settings: n = 1
# CTK = system: T1, CTK; settings: concentration: 1 μM, replicates: in singlicate; n = 1
# T1 construct: gene MATK
# DAPK1 = settings: concentration: 1 μM, replicates: in singlicate; n = 1
# DAPK2 = settings: concentration: 1 μM, replicates: in singlicate; n = 1
# DAPK3 = settings: concentration: 1 μM, replicates: in singlicate; n = 1
# DCAMKL1 = system: T2, DCAMKL1; settings: concentration: 1 μM, replicates: in singlicate; n = 1
# T2 construct: gene DCLK1
# DCAMKL2 = system: T3, DCAMKL2; settings: concentration: 1 μM, replicates: in singlicate; n = 1
# T3 construct: gene DCLK2
# DCAMKL3 = system: T4, DCAMKL3; settings: concentration: 1 μM, replicates: in singlicate; n = 1
# T4 construct: gene DCLK3
# DDR1 = settings: concentration: 1 μM, replicates: in singlicate; n = 1
# DDR2 = settings: concentration: 1 μM, replicates: in singlicate; n = 1
# DLK = system: T5, DLK; settings: concentration: 1 μM, replicates: in singlicate; n = 1
# T5 construct: gene MAP3K12
# DMPK2 = system: T6, DMPK2; settings: concentration: 1 μM, replicates: in singlicate; n = 1
# T6 construct: gene CDC42BPG
# [1] = concentration: 1 μM, replicates: in singlicate
# 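Further: KINOMEscan kinase panel screen.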
structure (smiles),measurement,setting,value
O=C(NCCNc1ccnc(Nc2ccc(F)cc2)n1)Nc1ccccc1F [GSK1379880],%Inh,CSNK1A1L,16%
same,%Inh,CSNK1A1,0%
same,%Inh,CSNK1D,11%
same,%Inh,CSNK1E,9%
same,%Inh,CSNK1G1,1%
same,%Inh,CSNK1G2,0%
same,%Inh,CSNK1G3,16%
same,%Inh,CSNK2A1; [1],0%
same,%Inh,CSNK2A2; [1],3%
same,%Inh,CTK,0%
same,%Inh,DAPK1,0%
same,%Inh,DAPK2,0%
same,%Inh,DAPK3,9%
same,%Inh,DCAMKL1,19%
same,%Inh,DCAMKL2,0%
same,%Inh,DCAMKL3,24%
same,%Inh,DDR1,29%
same,%Inh,DDR2,18%
same,%Inh,DLK,0%
same,%Inh,DMPK2,0%
O=C(NOCC1CC1)c1ccc(F)c(F)c1Nc1ccc(I)cc1Cl,%Inh,CSNK1A1L,0%
same,%Inh,CSNK1A1,3%
same,%Inh,CSNK1D,0%
same,%Inh,CSNK1E,3%
same,%Inh,CSNK1G1,0%
same,%Inh,CSNK1G2,0%
same,%Inh,CSNK1G3,0%
same,%Inh,CSNK2A1; [1],0%
same,%Inh,CSNK2A2; [1],18%
same,%Inh,CTK,0%
same,%Inh,DAPK1,1%
same,%Inh,DAPK2,0%
same,%Inh,DAPK3,0%
same,%Inh,DCAMKL1,0%
same,%Inh,DCAMKL2,0%
same,%Inh,DCAMKL3,0%
same,%Inh,DDR1,0%
same,%Inh,DDR2,0%
same,%Inh,DLK,1%
same,%Inh,DMPK2,0%
NS(=O)(=O)c1cccc(-c2ccc3nccc(-c4cccc(S(N)(=O)=O)c4)c3c2)c1 [GW867253],%Inh,CSNK1A1L,0%
same,%Inh,CSNK1A1,0%
same,%Inh,CSNK1D,0%
same,%Inh,CSNK1E,12%
same,%Inh,CSNK1G1,0%
same,%Inh,CSNK1G2,0%
same,%Inh,CSNK1G3,0%
same,%Inh,CSNK2A1; [1],0%
same,%Inh,CSNK2A2; [1],22%
same,%Inh,CTK,31%
same,%Inh,DAPK1,0%
same,%Inh,DAPK2,0%
same,%Inh,DAPK3,2%
same,%Inh,DCAMKL1,9%
same,%Inh,DCAMKL2,0%
same,%Inh,DCAMKL3,0%
same,%Inh,DDR1,0%
same,%Inh,DDR2,23%
same,%Inh,DLK,9%
same,%Inh,DMPK2,0%
N#Cc1ccc(-c2cc(-c3c[nH]nc3-c3ccccn3)ccn2)cc1 [GW693028],%Inh,CSNK1A1L,12%
same,%Inh,CSNK1A1,19%
same,%Inh,CSNK1D,62%
same,%Inh,CSNK1E,32%
same,%Inh,CSNK1G1,8%
same,%Inh,CSNK1G2,0%
same,%Inh,CSNK1G3,8%
same,%Inh,CSNK2A1; [1],0%
same,%Inh,CSNK2A2; [1],5%
same,%Inh,CTK,0%
same,%Inh,DAPK1,0%
same,%Inh,DAPK2,0%
same,%Inh,DAPK3,16%
same,%Inh,DCAMKL1,8%
same,%Inh,DCAMKL2,17%
same,%Inh,DCAMKL3,0%
same,%Inh,DDR1,0%
same,%Inh,DDR2,1%
same,%Inh,DLK,40%
same,%Inh,DMPK2,0%
Cc1cccc(Cn2ccn3c(=O)cc(N4CCOCC4)nc23)c1 [GSK2297542],%Inh,CSNK1A1L,18%
same,%Inh,CSNK1A1,19%
same,%Inh,CSNK1D,48%
same,%Inh,CSNK1E,55%
same,%Inh,CSNK1G1,27%
same,%Inh,CSNK1G2,16%
same,%Inh,CSNK1G3,25%
same,%Inh,CSNK2A1; [1],2%
same,%Inh,CSNK2A2; [1],22%
same,%Inh,CTK,0%
same,%Inh,DAPK1,9%
same,%Inh,DAPK2,5%
same,%Inh,DAPK3,0%
same,%Inh,DCAMKL1,21%
same,%Inh,DCAMKL2,14%
same,%Inh,DCAMKL3,28%
same,%Inh,DDR1,0%
same,%Inh,DDR2,6%
same,%Inh,DLK,49%
same,%Inh,DMPK2,16%
O=c1cc(N2CCOCC2)nc2n(Cc3cccc(Cl)c3Cl)c(C3CC3)nn12 [GSK2358994],%Inh,CSNK1A1L,0%
same,%Inh,CSNK1A1,0%
same,%Inh,CSNK1D,7%
same,%Inh,CSNK1E,11%
same,%Inh,CSNK1G1,0%
same,%Inh,CSNK1G2,5%
same,%Inh,CSNK1G3,23%
same,%Inh,CSNK2A1; 1 µM,16%
same,%Inh,CSNK2A2; 1 µM,0%
same,%Inh,CTK,0%
same,%Inh,DAPK1,26%
same,%Inh,DAPK2,12%
same,%Inh,DAPK3,6%
same,%Inh,DCAMKL1,0%
same,%Inh,DCAMKL2,7%
same,%Inh,DCAMKL3,17%
same,%Inh,DDR1,21%
same,%Inh,DDR2,0%
same,%Inh,DLK,0%
same,%Inh,DMPK2,0%
Fc1ccc(-c2ncn(CCCN3CCOCC3)c2-c2cccnc2)cc1 [SB-211743],%Inh,CSNK1A1L,0%
same,%Inh,CSNK1A1,22%
same,%Inh,CSNK1D,4%
same,%Inh,CSNK1E,24%
same,%Inh,CSNK1G1,0%
same,%Inh,CSNK1G2,0%
same,%Inh,CSNK1G3,17%
same,%Inh,CSNK2A1; [1],0%
same,%Inh,CSNK2A2; [1],0%
same,%Inh,CTK,32%
same,%Inh,DAPK1,9%
same,%Inh,DAPK2,0%
same,%Inh,DAPK3,28%
same,%Inh,DCAMKL1,19%
same,%Inh,DCAMKL2,6%
same,%Inh,DCAMKL3,3%
same,%Inh,DDR1,0%
same,%Inh,DDR2,24%
same,%Inh,DLK,0%
same,%Inh,DMPK2,0%
CC(=O)Nc1ccc(COc2ccc(Nc3ccnc4cc(-c5ccccn5)ccc34)cc2)cc1.Cl [GW440148],%Inh,CSNK1A1L,0%
same,%Inh,CSNK1A1,0%
same,%Inh,CSNK1D,24%
same,%Inh,CSNK1E,33%
same,%Inh,CSNK1G1,9%
same,%Inh,CSNK1G2,0%
same,%Inh,CSNK1G3,29%
same,%Inh,CSNK2A1; [1],5%
same,%Inh,CSNK2A2; [1],11%
same,%Inh,CTK,3%
same,%Inh,DAPK1,0%
same,%Inh,DAPK2,0%
same,%Inh,DAPK3,21%
same,%Inh,DCAMKL1,5%
same,%Inh,DCAMKL2,0%
same,%Inh,DCAMKL3,9%
same,%Inh,DDR1,29%
same,%Inh,DDR2,0%
same,%Inh,DLK,71%
same,%Inh,DMPK2,2%
COCCNC(=O)c1ccc(-c2cc(C(=O)NC3CC3)cc(F)c2C)cc1 [GW868318],%Inh,CSNK1A1L,5%
same,%Inh,CSNK1A1,9%
same,%Inh,CSNK1D,1%
same,%Inh,CSNK1E,31%
same,%Inh,CSNK1G1,0%
same,%Inh,CSNK1G2,4%
same,%Inh,CSNK1G3,8%
same,%Inh,CSNK2A1; [1],0%
same,%Inh,CSNK2A2; [1],9%
same,%Inh,CTK,11%
same,%Inh,DAPK1,10%
same,%Inh,DAPK2,0%
same,%Inh,DAPK3,28%
same,%Inh,DCAMKL1,12%
same,%Inh,DCAMKL2,19%
same,%Inh,DCAMKL3,13%
same,%Inh,DDR1,21%
same,%Inh,DDR2,21%
same,%Inh,DLK,6%
same,%Inh,DMPK2,0%
